Measured values from the supplement of paper PMC6992640.
± gives the standard deviation of the averaged measurements.

Tests used:
Assay in all cases: cell viability (% of vehicle); higher = less cytotoxic
Settings in all cases: 10 µM; 72 h
HCI01 = test system: HCI01 (cells of a triple-negative basal-like breast cancer xenograft)
HCI03 = test system: HCI03 (cells of an ER-positive luminal breast cancer xenograft)
HCI09 = test system: HCI09 (cells of a triple-negative luminal androgen receptor type breast cancer xenograft)
HCI11 = test system: HCI11 (cells of an ER-positive luminal breast cancer xenograft)
HCI13 = test system: HCI13 (cells of an ER-positive luminal breast cancer xenograft)
HCI16 = test system: HCI16 (cells of a triple-negative basal-like breast cancer xenograft)
UCD52 = test system: UCD52 (cells of a triple-negative basal-like breast cancer xenograft)
WHIM2 = test system: WHIM2 (cells of a triple-negative basal-like breast cancer xenograft)
WHIM30 = test system: WHIM30 (cells of a triple-negative basal-like breast cancer xenograft)
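Further: PDX cells carrying CMV promoter-driven luciferase, viability read as total photon flux per second by IVIS imaging following D-luciferin, vehicle control 0.1% DMSO.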

Row | Structure (SMILES) | cell viability (HCI01) | cell viability (HCI03) | cell viability (HCI09) | cell viability (HCI11) | cell viability (HCI13) | cell viability (HCI16) | cell viability (UCD52) | cell viability (WHIM2) | cell viability (WHIM30)
1 | CCC(=C(CC)c1ccc(O)cc1)c1ccc(O)cc1 [Diethylstilbestrol] | 59.1 ± 40 | 95.7 | 61.4 ± 39 | 75.5 | 41 ± 12 | 107 | 78.3 ± 8.4 | 116 ± 51 | 83.8 ± 11
2 | CC1(C)SC2C(NC(=O)Cc3ccccc3)C(=O)N2C1C(=O)[O-].[Na+] (configuration not stated) [Penicillin G Sodium] | 170 ± 78 | 105 | 91.8 ± 20 | 105 | 70.7 ± 9.5 | 111 | 99.7 ± 20 | 108 ± 14 | 109 ± 5.6
3 | O=C(O)Cc1cc(I)c(Oc2ccc(O)c(I)c2)c(I)c1 [Tiratricol] | 112 ± 48 | 99 | 82.8 ± 6.7 | 87.2 | 42.5 ± 4.2 | 97.2 | 75.6 ± 7.3 | 103 ± 20 | 115 ± 6.8
4 | CCCCNc1ccc(C(=O)OCCN(C)C)cc1.Cl [Tetracaine HCl] | 130 ± 19 | 134 | 105 ± 25 | 121 | 122 ± 19 | 99 | 90.7 ± 13 | 92.2 ± 17 | 103.43 ± 0.084
5 | CCOC(=O)[C@H](CCc1ccccc1)N[C@@H](C)C(=O)N1[C@H](C(=O)O)C[C@H]2CCCC[C@@H]21 [Trandolapril] | 121 ± 2.9 | 148 | 115 ± 11 | 98.7 | 124 ± 12 | 130 | 112 ± 20 | 109 ± 14 | 174 ± 15
6 | c1cc(CN2CCCNCCNCCCNCC2)ccc1CN1CCCNCCNCCCNCC1 [Plerixafor (AMD3100)] | 99.4 ± 11 | 86.8 | 92.6 ± 9.3 | 84.7 | 85.1 ± 4.1 | 87.9 | 92.3 ± 9.7 | 73 ± 11 | 110 ± 12
7 | COc1cc2c(cc1O)CCC1C2CCC2(C)C(O)CCC12 (configuration not stated) [2-Methoxyestradiol (2-MeOE2)] | 141 ± 8 | 110 | 94.8 ± 12 | 117 | 181 ± 10 | 121 | 95.1 ± 7.2 | 114 ± 7 | 150 ± 22
8 | CC(C)(Oc1ccc(Cl)cc1)C(=O)O [Clofibric Acid] | 109 ± 22 | 119 | 79.6 ± 22 | 99.3 | 94.8 ± 9.6 | 97.8 | 81.1 ± 14 | 93.3 ± 20 | 109.5 ± 0.67
9 | NCCCC(O)(P(=O)([O-])O)P(=O)(O)O.O.O.O.[Na+] [Alendronate] | 89.6 ± 12 | 123 | 85.1 ± 12 | 69.5 | 106 ± 5.1 | 109 | 94.7 ± 19 | 104 ± 5.2 | 97.5 ± 11
10 | CCOC(=O)C(CCc1ccccc1)NC1CCc2ccccc2N(CC(=O)O)C1=O.Cl (configuration not stated) [Benazepril HCl] | 107 ± 11 | 159 | 130 ± 41 | 93.5 | 196 ± 40 | 161 | 130 ± 7.6 | 107 ± 13 | 170 ± 22
11 | Cc1ccc(Nc2nccc(N(C)c3ccc4c(C)n(C)nc4c3)n2)cc1S(N)(=O)=O.Cl | 166 ± 30 | 77.2 | 61.1 ± 13 | 85.4 | 110 ± 6.2 | 92 | 90.5 ± 2.9 | 152 ± 5.7 | 144 ± 6
12 | Cl.NCCS [Cysteamine HCl] | 112 ± 4.3 | 112 | 93.4 ± 4.4 | 95.8 | 79.5 ± 5.4 | 108 | 92.8 ± 18 | 102.7 ± 1 | 102 ± 7
13 | CNCC(O)C(O)C(O)C(O)CO (configuration not stated) [Meglumine] | 80.2 ± 19 | 93.4 | 97.6 ± 1.5 | 74.4 | 142 ± 11 | 110 | 78.3 ± 1.6 | 85.9 ± 25 | 133 ± 5.2
14 | CCCCCCOC(=O)N=C(N)c1ccc(NCc2nc3cc(C(=O)N(CCC(=O)OCC)c4ccccn4)ccc3n2C)cc1 | 94.2 ± 9.6 | 124 | 105 ± 7.4 | 111 | 118 ± 7.9 | 107 | 91.9 ± 7.3 | 107 ± 32 | 116 ± 11
15 | O=c1[nH]c(=O)n(C2CC(O)C(CO)O2)cc1F (configuration not stated) [Floxuridine] | 122 ± 5.9 | 103 | 103 ± 20 | 131 | 84.4 ± 5.7 | 161 | 167 ± 12 | 105 ± 13 | 149 ± 34
16 | O=c1ccc2ccccc2o1 [Coumarin] | 110 ± 15 | 145 | 99.9 ± 6.8 | 95 | 102 ± 7.2 | 128 | 93.3 ± 14 | 113 ± 4.4 | 114 ± 2.5
17 | CCOC(=O)c1ccc(N)cc1 [Benzocaine] | 144 ± 13 | 87.2 | 115 ± 14 | 117 | 79.8 ± 1.6 | 134 | 117 ± 8.3 | 142 ± 12 | 140 ± 10
18 | CNC(=C[N+](=O)[O-])NCCSCc1ccc(CN(C)C)o1.Cl [Ranitidine] | 110 ± 5 | 125 | 112 ± 1.9 | 103 | 122 ± 6.4 | 122 | 89.9 ± 9.7 | 85.6 ± 2.9 | 113 ± 11
19 | Cc1nc2n(c(=O)c1CCN1CCC(c3noc4cc(F)ccc34)CC1)CCCC2 [Risperidone] | 133 ± 7.9 | 82.8 | 107 ± 61 | 105 | 118 ± 38 | 107 | 83.8 ± 11 | 86 ± 25 | 128 ± 15

Row | Structure (SMILES) | cell viability (HCI01) | cell viability (HCI03) | cell viability (HCI09) | cell viability (HCI11) | cell viability (HCI13) | cell viability (HCI16) | cell viability (UCD52) | cell viability (WHIM2) | cell viability (WHIM30)
20 | CC(=O)OC1(C(C)=O)CCC2C3CCC4=CC(=O)CCC4=C3C(c3ccc(N(C)C)cc3)CC21C (configuration not stated) [Ulipristal acetate] | 97.9 ± 26 | 116 | 82.5 ± 9 | 78.9 | 92.8 ± 17 | 117 | 93.4 ± 5.8 | 105 ± 2.1 | 111 ± 18
21 | CCCCN1CCCCC1C(=O)Nc1c(C)cccc1C.Cl (configuration not stated) [Bupivacaine HCl] | 145 ± 30 | 128 | 104 ± 14 | 120 | 106 ± 2.1 | 169 | 89 ± 16 | 111 ± 7.6 | 117 ± 12
22 | CC(CN1CC(=O)NC(=O)C1)N1CC(=O)NC(=O)C1 (configuration not stated) [Dexrazoxane] | 83 ± 6.2 | 148 | 102 ± 20 | 92.4 | 110 ± 13 | 103 | 100.8 ± 0.77 | 75.7 ± 5.5 | 131.05 ± 0.028
23 | Cl.Clc1cccc(Cl)c1NC1=NCCN1 [Clonidine HCl] | 132 ± 6.9 | 127 | 99 ± 9 | 114 | 111 ± 6.8 | 135 | 94.9 ± 3.3 | 104 ± 15 | 124.6 ± 0.22
24 | O=C(O)c1cc(=O)[nH]c(=O)[nH]1 [Orotic acid] | 90.2 ± 12 | 100 | 88.5 ± 22 | 93.2 | 85.7 ± 3.8 | 120 | 93.6 ± 9.7 | 102.1 ± 0.24 | 76.6 ± 5.3
25 | O=C1C(=O)c2ccccc2C(O)=C1C1CCC(c2ccc(Cl)cc2)CC1 (configuration not stated) [Atovaquone] | 81.6 ± 34 | 82.3 | 27.7 ± 4.7 | 54.9 | 50 ± 1.9 | 116 | 78.9 ± 15 | 99.7 ± 8.7 | 72.4 ± 1.9
26 | CCN(CC)CC(=O)Nc1c(C)cccc1C [Lidocaine] | 107 ± 5.8 | 94.4 | 105 ± 5.4 | 100 | 100 ± 3.6 | 93.9 | 90.9 ± 16 | 74.4 ± 18 | 122 ± 21
27 | CC(=CC(=O)OCCCCCCCCC(=O)O)CC1OCC(CC2OC2C(C)C(C)O)C(O)C1O (configuration not stated) [Mupirocin] | 97.5 ± 17 | 129 | 86.5 ± 23 | 90.6 | 89.6 ± 9.9 | 101 | 84.2 ± 3.4 | 81.9 ± 12 | 113.3 ± 0.3
28 | Clc1ccccc1C(c1ccccc1)(c1ccccc1)n1ccnc1 [Clotrimazole] | 82.5 ± 21 | 70.8 | 55.1 ± 39 | 95.1 | 85.5 ± 21 | 79.8 | 79.6 ± 8.2 | 73.7 ± 16 | 125 ± 1
29 | C=CCNC(N)=S [Allylthiourea] | 96.4 ± 7.7 | 118 | 94.1 ± 19 | 97.4 | 64.8 ± 14 | 107 | 129 ± 35 | 108 ± 35 | 130 ± 8
30 | Cc1[nH]c(=O)c(C#N)cc1-c1ccncc1 [Milrinone] | 124 ± 0.28 | 117 | 96.6 ± 32 | 102 | 98 ± 13 | 94 | 90.5 ± 4.6 | 101 ± 10 | 106 ± 18
31 | CN(CCOc1ccc(CC2SC(=O)NC2=O)cc1)c1ccccn1 (configuration not stated) [Rosiglitazone] | 176 ± 35 | 162 | 129 ± 33 | 153 | 189 ± 26 | 142 | 124 ± 10 | 174 ± 17 | 199 ± 3.1
32 | CCC(C(C)O)n1ncn(-c2ccc(N3CCN(c4ccc(OCC5COC(Cn6cncn6)(c6ccc(F)cc6F)C5)cc4)CC3)cc2)c1=O (configuration not stated) [Posaconazole] | 123 ± 2.6 | 78 | 59.1 ± 18 | 64.1 | 79.9 ± 3.4 | 94.5 | 74.8 ± 6.6 | 86.8 ± 13 | 105 ± 18
33 | Cn1c(=O)cc(N2CCCC(N)C2)n(Cc2cc(F)ccc2C#N)c1=O (configuration not stated) [Trelagliptin] | 111 ± 7 | 116 | 112 ± 6.1 | 111 | 104 ± 1.3 | 95.2 | 96.2 ± 11 | 96.8 ± 4.5 | 121 ± 13
34 | CN(C)NN=C1N=CN=C1C(N)=O [Dacarbazine] | 122 ± 9.3 | 92.9 | 110.4 ± 0.52 | 93.5 | 120 ± 16 | 82.7 | 107 ± 8 | 80.3 ± 24 | 118 ± 25
35 | CC(=O)Oc1cc2c(s1)CCN(C(C(=O)C1CC1)c1ccccc1F)C2 (configuration not stated) [Prasugrel] | 76.6 ± 67 | 164 | 114 ± 4.9 | 120 | 81.6 ± 18 | 122 | 113 ± 20 | 102 ± 28 | 112 ± 16
36 | CC(=O)O[C@H]1C[C@@]2(C)[C@@H](C[C@@H](O)[C@H]3[C@@]4(C)CC[C@@H](O)[C@@H](C)[C@@H]4CC[C@@]32C)/C1=C(\CCC=C(C)C)C(=O)[O-].[Na+] [Fusidic Acid (sodium salt)] | 97.1 ± 30 | 116 | 112 ± 21 | 81.6 | 129 ± 2.5 | 121 | 111 ± 3.2 | 88.3 ± 15 | 149 ± 19
37 | O=C(O)c1ccc2ccccc2c1O.OCc1cc(C(O)CNCCCCCCOCCCCc2ccccc2)ccc1O (configuration not stated) [Salmeterol xinafoate] | 86 ± 1.1 | 92.5 | 57.3 ± 8 | 75.2 | 88.6 ± 9.6 | 76.1 | 62.1 ± 0.9 | 66.7 ± 13 | 107 ± 20
38 | CC12CCC3c4ccc(O)cc4CCC3C1CC(O)C2O (configuration not stated) [Estriol] | 132 ± 20 | 118 | 125 ± 36 | 91.7 | 152 ± 25 | 152 | 105 ± 16 | 98.4 ± 8.9 | 150 ± 11
